# Measured values taken from the supplement of paper PMC8728848.
# The entries come from a sample that favours the strongest signals as a whole.
# Assays:
# Test in all cases: glycan array binding signal (z-score within array); higher = stronger binding
# Conditions in all cases: glycan notation: IUPAC condensed, linker removed
# [1] = target: Fuc(a1-2)Gal(b1-3)GlcNAc(b1-3)[Gal(b1-4)GlcNAc(b1-6)]Gal(b1-4)Glc
# Outline: (§1)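 Glycan array data were curated from 3228 arrays in the Consortium for Functional Glycomics database and kept only where the protein sequence was available. Glycan names were converted to IUPAC-condensed notation, and columns mapping to the same glycan were averaged. The binding signal is a within-array Z-score, averaged across arrays of the same protein sequence at different concentrations or buffers and across linkers. Negative Z-scores can be read as non-binding.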
# [2] = target: Fuc(a1-2)Gal(b1-4)GlcNAc(b1-2)Man(a1-3)[Fuc(a1-2)Gal(b1-4)GlcNAc(b1-2)Man(a1-6)]Man(b1-4)GlcNAc(b1-4)[Fuc(a1-6)]GlcNAc
# Outline: as §1
# [3] = target: Fuc(a1-2)Gal(b1-4)GlcNAc(b1-3)Gal(b1-4)GlcNAc(b1-2)Man(a1-3)[Fuc(a1-2)Gal(b1-4)GlcNAc(b1-3)Gal(b1-4)GlcNAc(b1-2)Man(a1-6)]Man(b1-4)GlcNAc(b1-4)GlcNAc
# Outline: as §1
# [4] = target: Fuc(a1-2)Gal(b1-4)GlcNAc(b1-3)[Fuc(a1-2)Gal(b1-4)GlcNAc(b1-6)]GalNAc
# Outline: as §1
# [5] = target: Fuc(a1-2)Gal(b1-4)[Fuc(a1-3)]GlcNAc(b1-3)[Neu5Ac(a2-6)Gal(b1-4)GlcNAc(b1-6)]Gal(b1-4)Glc
# Outline: as §1
# [6] = target: Fuc(a1-2)[Gal(a1-3)]Gal(b1-3)GlcNAc(b1-3)GalNAc
# Outline: as §1
# [7] = target: Fuc(a1-2)[GalNAc(a1-3)]Gal(b1-3)GalNAc(b1-3)Gal(a1-4)Gal(b1-4)Glc
# Outline: as §1
# [8] = target: Fuc(a1-2)[GalNAc(a1-3)]Gal(b1-3)GlcNAc(b1-2)Man(a1-3)[Fuc(a1-2)[GalNAc(a1-3)]Gal(b1-3)GlcNAc(b1-2)Man(a1-6)]Man(b1-4)GlcNAc(b1-4)GlcNAc
# Outline: as §1
# [9] = target: Fuc(a1-2)[GalNAc(a1-3)]Gal(b1-4)[Fuc(a1-3)]GlcNAc
# Outline: as §1
# [10] = target: Fuc(a1-2)[GalNAc(a1-3)]Gal(b1-4)[Fuc(a1-3)]GlcNAc(b1-3)GalNAc
# Outline: as §1
# [11] = target: Fuc(a1-3)[Gal(b1-4)]Glc6S
# Outline: as §1
# [12] = target: Fuc(a1-3)[Gal(b1-4)]GlcNAc(b1-6)GalNAc
# Outline: as §1
# [13] = target: Fuc(a1-3)[Gal(b1-4)]GlcNAc(b1-6)[Gal(b1-3)GlcNAc(b1-3)]Gal(b1-4)Glc
# Outline: as §1
# [14] = target: Fuc(a1-3)[Gal3S(b1-4)]GlcNAc6S
# Outline: as §1
# [15] = target: Fuc(a1-3)[GalNAc(b1-4)]GlcNAc
# Outline: as §1
# [16] = target: Gal(a1-3)Gal(b1-4)GlcNAc
# Outline: as §1
# [17] = target: Gal(a1-4)Gal(b1-4)Glc
# Outline: as §1
# [18] = target: Gal(b1-3)GalNAc(a1-3)[Fuc(a1-2)]Gal(b1-4)GlcNAc
# Outline: as §1
# [19] = target: Gal(b1-4)GlcNAc(b1-2)[Gal(b1-4)GlcNAc(b1-6)]Man(a1-6)[GlcNAc(b1-4)][Gal(b1-4)GlcNAc(b1-2)[Gal(b1-4)GlcNAc(b1-4)]Man(a1-3)]Man(b1-4)GlcNAc(b1-4)[Fuc(a1-6)]GlcNAc
# Outline: as §1
# [20] = target: Gal(b1-4)GlcNAc(b1-3)Gal(b1-4)GlcNAc(b1-2)Man(a1-3)[Gal(b1-4)GlcNAc(b1-3)Gal(b1-4)GlcNAc(b1-2)Man(a1-6)]Man(b1-4)GlcNAc(b1-4)GlcNAc
# Outline: as §1
# [21] = target: Gal(b1-4)GlcNAc(b1-3)Gal(b1-4)GlcNAc(b1-3)Gal(b1-4)GlcNAc
# Outline: as §1
# [22] = target: Gal(b1-4)GlcNAc(b1-3)Gal(b1-4)GlcNAc(b1-6)[Gal(b1-3)]GalNAc
# Outline: as §1
binder,measurement,setting,value
"SRA-1 (Homo sapiens), P21757 (protein) MEQWDHFHNQQEDTDSCSESVKFDARSMTALLPPNPKNSPSLQEKLKSFKAALIALYLLVFAVLIPLIGIVAAQLLKWETKNCSVSSTNANDITQSLTGKGNDSEEEMRFQEVFMEHMSNMEKRIQHILDMEANLMDTEHFQNFSMTTDQRFNDILLQLSTLFSSVQGHGNAIDEISKSLISLNTTLLDLQLNIENLNGKIQENTFKQQEEISKLEERVYNVSAEIMAMKEEQVHLEQEIKGEVKVLNNITNDLRLKDWEHSQTLRNITLIQGPPGPPGEKGDRGPTGESGPRGFPGPIGPPGLKGDRGAIGFPGSRGLPGYAGRPGNSGPKGQKGEKGSGNTLTPFTKVRLVGGSGPHEGRVEILHSGQWGTICDDRWEVRVGQVVCRSLGYPGVQAVHKAAHFGQGTGPIWLNEVFCFGRESSIEECKIRQWGTRACSHSEDAGVTCTL",glycan array binding signal (z-score),[1],-0.462
same,glycan array binding signal (z-score),[2],-0.606
same,glycan array binding signal (z-score),[3],0.064
same,glycan array binding signal (z-score),[4],1.17
same,glycan array binding signal (z-score),[5],0.274
same,glycan array binding signal (z-score),[6],-0.365
same,glycan array binding signal (z-score),[7],-0.415
same,glycan array binding signal (z-score),[8],0.613
same,glycan array binding signal (z-score),[9],1.28
same,glycan array binding signal (z-score),[10],21.8
same,glycan array binding signal (z-score),[11],1.43
same,glycan array binding signal (z-score),[12],-0.092
same,glycan array binding signal (z-score),[13],-0.456
same,glycan array binding signal (z-score),[14],0.048
same,glycan array binding signal (z-score),[15],1
same,glycan array binding signal (z-score),[16],-0.529
same,glycan array binding signal (z-score),[17],4.58
same,glycan array binding signal (z-score),[18],0.047
same,glycan array binding signal (z-score),[19],-0.205
same,glycan array binding signal (z-score),[20],0.208
same,glycan array binding signal (z-score),[21],-0.32
same,glycan array binding signal (z-score),[22],-0.129
